Data as given in PubChem BioAssay (NCI).
Compounds without any hit were thinned out: in the full panel of roughly 79,000, 15% have a hit. Active and inactive are the calls of the source. Rule as the data show it: active = growth inhibition above about 70%; inactive = the rest.

Tests used:
[1] = NCI Yeast Anticancer Drug Screen. Data for the rad52 strain (AID 147);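 also: 0% = growth of vehicle-treated control cultures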; details: S. cerevisiae rad52 mutant growth inhibition, active compounds read high
Outline: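 Growth of repair-deficient yeast cells was compared between compound-treated and vehicle-treated cultures to give percent inhibition.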

[2] = NCI Yeast Anticancer Drug Screen. Data for the wt1 strain (AID 149);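 also: 0% = growth of vehicle-treated wt1 cultures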; details: S. cerevisiae wt1 strain (SPY 50644) growth inhibition, active compounds read high
Outline: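 Using yeast strain wt1, compound-induced growth inhibition was determined against vehicle-treated cultures.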

[3] = NCI Yeast Anticancer Drug Screen. Data for the mgt1 strain (AID 153); details: S. cerevisiae mgt1 mutant growth inhibition, active compounds read high
Outline: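 Compounds were applied to mgt1 mutant yeast, and growth was then compared against vehicle-treated control cultures to give percent inhibition.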

[4] = NCI Yeast Anticancer Drug Screen. Data for the rad50 strain (AID 155);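 also: 0% = growth of vehicle-only cultures of the same strain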; details: S. cerevisiae rad50 strain growth inhibition, active compounds read high
Outline: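 Relative growth inhibition (compound vs vehicle) was measured in yeast with a defined repair-gene alteration.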

[5] = NCI Yeast Anticancer Drug Screen. Data for the mec2-1 strain (AID 157); details: S. cerevisiae mec2-1 strain, active compounds read high
Outline: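 Compounds were applied to mec2-1 yeast cells. Their growth was then compared with that of vehicle-treated cultures to give growth inhibition.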

[6] = NCI Yeast Anticancer Drug Screen. Data for the rad14 strain (AID 159);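 also: 0% = growth of vehicle-treated control cultures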; details: S. cerevisiae rad14 strain growth inhibition, active compounds read high
Outline: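 Screen for anticancer potential: a yeast strain altered in DNA damage repair is grown with compound, and reduced growth is quantified against vehicle controls.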

[7] = NCI Yeast Anticancer Drug Screen. Data for the sgs1 mgt1 strain (AID 161);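 also: 0% = growth of cultures given vehicle only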; details: S. cerevisiae sgs1 mgt1 strain, active compounds read high
Outline: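 Growth of a repair-deficient yeast mutant was monitored after compound treatment and expressed as inhibition relative to vehicle-treated cultures.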

[8] = NCI Yeast Anticancer Drug Screen. Data for the CLN2oe strain (AID 163);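 also: 0% = growth of vehicle-only control cultures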; details: S. cerevisiae CLN2oe strain, active compounds read high
Outline: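 Cells of an engineered yeast line with disturbed cell-cycle regulation are treated with compound. Inhibition of growth is then calculated relative to the vehicle-treated reference.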

[9] = NCI Yeast Anticancer Drug Screen. Data for the cln2 rad14 strain (AID 165);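 also: 0% = growth equal to vehicle treated cultures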; details: S. cerevisiae cln2 rad14 strain, active compounds read high
Outline: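 Strain: cln2 rad14 yeast, altered in cell cycle control and DNA damage repair. Read-out: growth inhibition vs vehicle.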

[10] = NCI Yeast Anticancer Drug Screen. Data for the bub3 strain (AID 167); details: S. cerevisiae bub3 mutant strain, active compounds read high
Outline: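 Screening used yeast with an engineered genetic alteration affecting cell cycle control. Compound-exposed cultures were compared with vehicle cultures, and reduced growth was taken as inhibition.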

[11] = NCI Yeast Anticancer Drug Screen. Data for the wt2 strain (AID 169);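 also: 0% = growth of vehicle-treated yeast cultures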; details: S. cerevisiae wt2 strain growth inhibition, active compounds read high
Outline: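 Growth of compound-treated yeast is measured and expressed as inhibition relative to vehicle-only controls.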

[12] = NCI Yeast Anticancer Drug Screen. Data for the mlh1 strain (AID 171);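 also: 0% = growth of vehicle-treated control cultures of the same strain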; details: S. cerevisiae mlh1 strain growth inhibition, active compounds read high
Outline: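 Test agents were incubated with yeast bearing a defined DNA damage repair or cell cycle control alteration; values are growth inhibition normalised to vehicle-treated cultures.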

[13] = NCI Yeast Anticancer Drug Screen. Data for the sgs1 strain (AID 173);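 also: 0% = growth of vehicle-only control cultures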; details: S. cerevisiae sgs1 mutant, active compounds read high
Outline: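 Strain with an altered DNA repair or cell cycle pathway exposed to compound. Growth then measured. Value = inhibition versus vehicle control.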

[14] = NCI Yeast Anticancer Drug Screen. Data for the mlh1 rad18 strain (AID 175); details: S. cerevisiae mlh1 rad18 strain growth inhibition, active compounds read high
Outline: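 A repair-deficient yeast strain is exposed to test compound, and growth is scored relative to vehicle-treated controls.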

[15] = NCI Yeast Anticancer Drug Screen. Data for the rad18 strain (AID 177); details: S. cerevisiae rad18 mutant growth inhibition, active compounds read high
Outline: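 DNA-repair-defective yeast; compound treatment; growth inhibition scored against vehicle.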

[16] = at 5.0 µM (retest, dose inferred, filed as 0.5)
[17] = at 50.0 µM (retest, dose inferred, filed as 5.0)

Measured: growth inhibition

O=[N+]([O-])c1cccc2nc3ccccc3c(NCCCN3CCCCC3)c12
inactive: [2]; at 1.2 µM 3% | [2]; at 3.7 µM 13% | [3]; at 1.2 µM 12% | [3]; at 3.7 µM 45% | [8]; at 1.2 µM -3% | [8]; at 3.7 µM 45% | [10]; at 1.2 µM -14% | [10]; at 3.7 µM 21% | [10]; [16] 22% | [11]; at 1.2 µM 1% | [11]; at 3.7 µM 39% | [12]; at 1.2 µM 10% | [12]; at 3.7 µM 50%
active: [1]; at 1.2 µM 89% | [1]; at 3.7 µM 95% | [1]; at 11.0 µM 96% | [1]; at 33.0 µM 97% | [1]; at 100.0 µM 98% | [2]; at 11.0 µM 80% | [2]; at 33.0 µM 96% | [2]; at 100.0 µM 97% | [3]; at 11.0 µM 94% | [3]; at 33.0 µM 98% | [3]; at 100.0 µM 99% | [4]; at 1.2 µM 71% | [4]; at 3.7 µM 89% | [4]; [16] 89% | [4]; at 11.0 µM 94% | [4]; at 33.0 µM 96% | [4]; [17] 98% | [4]; at 50.0 µM 96.7% | [4]; at 100.0 µM 97% | [5]; at 1.2 µM 73% | [5]; at 3.7 µM 94% | [5]; [16] 97% | [5]; at 11.0 µM 97% | [5]; at 33.0 µM 97% | [5]; [17] 99% | [5]; at 50.0 µM 98.2% | [5]; at 100.0 µM 98% | [6]; at 1.2 µM 98% | [6]; at 3.7 µM 98% | [6]; at 11.0 µM 98% | [6]; at 33.0 µM 99% | [6]; at 100.0 µM 98% | [7]; [16] 92% | [7]; [17] 98% | [7]; at 50.0 µM 97% | [8]; at 11.0 µM 89% | [8]; at 33.0 µM 95% | [8]; at 100.0 µM 98% | [9]; [16] 99% | [9]; [17] 99% | [9]; at 50.0 µM 97.5% | [10]; at 11.0 µM 90% | [10]; at 33.0 µM 97% | [10]; [17] 98% | [10]; at 50.0 µM 96.8% | [10]; at 100.0 µM 98% | [11]; at 11.0 µM 89% | [11]; at 33.0 µM 97% | [11]; at 100.0 µM 98% | [12]; at 11.0 µM 92% | [12]; at 33.0 µM 97% | [12]; at 100.0 µM 99% | [13]; at 1.2 µM 87% | [13]; at 3.7 µM 93% | [13]; at 11.0 µM 95% | [13]; at 33.0 µM 98% | [13]; at 100.0 µM 98% | [14]; [16] 97% | [14]; [17] 99% | [14]; at 50.0 µM 98%

C[C@H](CCC1=NC(C)(C)CO1)C1CCC2[C@@H]3C(O)C[C@@H]4CC(O)CC[C@]4(C)C3CC[C@@]21C (some centres undefined)
active: [1]; at 33.0 µM 70% | [1]; at 100.0 µM 99% | [2]; at 100.0 µM 99% | [3]; at 33.0 µM 71% | [3]; at 100.0 µM 100% | [4]; at 33.0 µM 76% | [4]; [17] 95% | [4]; at 50.0 µM 99.4% | [4]; at 100.0 µM 99% | [5]; at 33.0 µM 84% | [5]; [17] 98% | [5]; at 50.0 µM 99.8% | [5]; at 100.0 µM 100% | [6]; at 33.0 µM 99% | [6]; at 100.0 µM 100% | [7]; [17] 98% | [7]; at 50.0 µM 99.7% | [8]; at 100.0 µM 99% | [9]; [17] 96% | [9]; at 50.0 µM 97.9% | [10]; at 33.0 µM 79% | [10]; [17] 98% | [10]; at 50.0 µM 98.5% | [10]; at 100.0 µM 99% | [11]; at 33.0 µM 95% | [11]; at 100.0 µM 100% | [12]; at 33.0 µM 87% | [12]; at 100.0 µM 100% | [13]; at 33.0 µM 90% | [13]; at 100.0 µM 100% | [14]; [17] 98% | [14]; at 50.0 µM 99.4% | [15]; at 33.0 µM 96% | [15]; at 100.0 µM 99%
inactive: [1]; at 1.2 µM -3% | [1]; at 3.7 µM -5% | [1]; at 11.0 µM -9% | [2]; at 1.2 µM -3% | [2]; at 3.7 µM -5% | [2]; at 11.0 µM -11% | [2]; at 33.0 µM 37% | [3]; at 1.2 µM -7% | [3]; at 3.7 µM -8% | [3]; at 11.0 µM -9% | [4]; at 1.2 µM -3% | [4]; at 3.7 µM -4% | [4]; [16] 1% | [4]; at 11.0 µM -8% | [5]; at 1.2 µM -5% | [5]; at 3.7 µM -3% | [5]; [16] -2% | [5]; at 11.0 µM -6% | [6]; at 1.2 µM -4% | [6]; at 3.7 µM -4% | [6]; at 11.0 µM 1% | [7]; [16] 3% | [8]; at 1.2 µM -6% | [8]; at 3.7 µM -12% | [8]; at 11.0 µM -11% | [8]; at 33.0 µM 62% | [9]; [16] 1% | [10]; at 1.2 µM -3% | [10]; at 3.7 µM -2% | [10]; [16] 0% | [10]; at 11.0 µM -10% | [11]; at 1.2 µM -4% | [11]; at 3.7 µM -7% | [11]; at 11.0 µM -12% | [12]; at 1.2 µM -3% | [12]; at 3.7 µM -6% | [12]; at 11.0 µM -6% | [13]; at 1.2 µM -3% | [13]; at 3.7 µM -4% | [13]; at 11.0 µM -6% | [14]; [16] -7% | [15]; at 1.2 µM -5% | [15]; at 3.7 µM -6% | [15]; at 11.0 µM -6%

CC/C(=C(\c1ccccc1)c1ccc(OCC[N+](C)(C)C)cc1)c1ccccc1
inactive: [1]; at 1.2 µM 0% | [1]; at 3.7 µM 68% | [2]; at 1.2 µM -4% | [2]; at 3.7 µM 12% | [3]; at 1.2 µM -1% | [3]; at 3.7 µM 55% | [4]; at 1.2 µM 7% | [5]; at 1.2 µM -6% | [5]; at 3.7 µM 33% | [5]; [16] 31% | [5]; [17] 31% | [6]; at 1.2 µM 0% | [8]; at 1.2 µM -7% | [8]; at 3.7 µM 10% | [9]; [16] 21% | [9]; [17] 21% | [10]; at 1.2 µM -3% | [10]; at 3.7 µM 36% | [10]; [16] 22% | [10]; [17] 22% | [11]; at 1.2 µM -2% | [11]; at 3.7 µM 55% | [12]; at 1.2 µM -7% | [13]; at 1.2 µM -7% | [13]; at 3.7 µM 65% | [14]; [16] 27% | [14]; [17] 27% | [15]; at 1.2 µM 3%
active: [1]; at 11.0 µM 99% | [1]; at 33.0 µM 99% | [1]; at 100.0 µM 99% | [2]; at 11.0 µM 98% | [2]; at 33.0 µM 99% | [2]; at 100.0 µM 99% | [3]; at 11.0 µM 99% | [3]; at 33.0 µM 99% | [3]; at 100.0 µM 99% | [4]; at 3.7 µM 85% | [4]; [16] 70% | [4]; at 11.0 µM 97% | [4]; at 33.0 µM 98% | [4]; [17] 70% | [4]; at 50.0 µM 90% | [4]; at 100.0 µM 99% | [5]; at 11.0 µM 99% | [5]; at 33.0 µM 99% | [5]; at 50.0 µM 93% | [5]; at 100.0 µM 99% | [6]; at 3.7 µM 88% | [6]; at 11.0 µM 99% | [6]; at 33.0 µM 99% | [6]; at 100.0 µM 99% | [7]; [16] 74% | [7]; [17] 74% | [7]; at 50.0 µM 91.3% | [8]; at 11.0 µM 98% | [8]; at 33.0 µM 99% | [8]; at 100.0 µM 99% | [9]; at 50.0 µM 91% | [10]; at 11.0 µM 99% | [10]; at 33.0 µM 99% | [10]; at 50.0 µM 91.5% | [10]; at 100.0 µM 99% | [11]; at 11.0 µM 99% | [11]; at 33.0 µM 99% | [11]; at 100.0 µM 99% | [12]; at 3.7 µM 70% | [12]; at 11.0 µM 99% | [12]; at 33.0 µM 99% | [12]; at 100.0 µM 99% | [13]; at 11.0 µM 99% | [13]; at 33.0 µM 99% | [13]; at 100.0 µM 99% | [14]; at 50.0 µM 90.1% | [15]; at 3.7 µM 86% | [15]; at 11.0 µM 99% | [15]; at 33.0 µM 99% | [15]; at 100.0 µM 99%
